In PubChem BioAssay AID504465 (National Center for Advancing Translational Sciences (NCATS), 2011):
The campaign covered roughly 2,100 compounds. About 210 (10%) were called active. Inconclusive results (about 53%) are left out. Calls follow the shape of the dose curve; as a rule, active = well fitted inhibition curve with a large enough effect; inconclusive = small, poorly fitted or top-dose-only effect, or effect the other way; inactive = no such curve, though single readings can be large or run the other way. The list shows a part of the results.

Experiment: IN Cell qHTS Assay for Inhibitors of the mTORC1 Signaling Pathway in MEF (Tsc2-/-, p53-/-) Cells: Sytravon; also: nearly all actives have a fitted effect of over 60% in size
Details: phospho-rpS6 immunofluorescence, 24 h; series mostly up to 38.3 µM
Outline: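 Immunofluorescence of rpS6 phosphorylation (Ser235/236) in mouse embryonic fibroblasts lacking Tsc2 and p53, after 24 h compound exposure; Hoechst-normalized signal imaged, each well scored as % active cells relative to rapamycin (7.5 nM) and DMSO controls.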
Potency is read from the fitted curve at half-maximal effect.

Potency, active:
CC(C)OCCCN1C(=O)c2[nH]nc(-c3ccccc3O)c2C1c1ccc(OCc2ccccc2)cc1 (stereo not given) 18.5 µM, O=C(NCc1ccccc1)c1nc(S(=O)(=O)Cc2ccccc2)ncc1Cl 18.5 µM, Cc1ccc(Cl)cc1N1CCN(C(=O)c2cnn(-c3ccc(Cl)cc3)c2C2CCNCC2)CC1 13.1 µM, O=C(Cn1c(=O)c2ccccc2n(CC(=O)Nc2ccc(Cl)cc2)c1=O)NCCc1ccccc1 14.7 µM, CC1CCCCN1CC(=O)N1CCCc2c1c(=O)oc1ccc(OCc3ccccc3)cc21 (stereo not given) 13.1 µM, Cc1ccc2occ(CC(=O)Nc3ccc(Cl)c(C(F)(F)F)c3)c2c1 13.1 µM, COc1ccc(-c2cc(C(F)(F)F)nc(S(C)(=O)=O)n2)cc1 11.7 µM, Cc1cccc(NC(=O)c2nc(S(C)(=O)=O)ncc2Cl)c1 2.61 µM, Cc1cc(C)c(NC(=O)Cn2c(=O)n(Cc3ccc(C(=O)NCc4ccc5c(c4)OCO5)cc3)c(=O)c3ccccc32)c(C)c1 4.14 µM, CCCS(=O)(=O)c1ncc(Cl)c(C(=O)Nc2c(C(=O)Nc3ccccc3)oc3ccccc23)n1 2.07 µM, COc1cc(NC(=O)c2cccc(F)c2)ccc1NC(=O)c1cc2ccccc2o1 16.5 µM, COc1ccc(C2C(C(=O)Nc3ccccc3)=C(C)Nc3nc(-c4ccc(Cl)cc4)nn32)cc1 (stereo not given) 13.1 µM, COc1ccc(NC(=O)c2nc(S(=O)(=O)Cc3ccc(C)cc3)ncc2Cl)cc1 2.61 µM, COc1ccc(NC(=O)CCS(=O)(=O)c2nc(-c3cccs3)cc(C(F)(F)F)n2)cc1OC 16.5 µM, CCc1nn(CC(=O)NCc2ccccc2Cl)c(=O)c2cccn12 3.29 µM, Cc1ccc2[nH]c(=O)c3cc(C(=O)NCCCN4CCC(C)CC4)sc3c2c1 5.85 µM

Potency, inactive:
COc1ccc(NC(=O)[C@H]2O[C@@H]3OC(C)(C)O[C@@H]3[C@H]3OC(C)(C)O[C@H]32)c(OC)c1, Cc1ccc(-c2nc3ccc(Cl)cn3c2Nc2ccccc2C)s1, O=C(Nc1ccc(F)cc1F)c1noc2c1CCc1ccccc1-2, COCCCNC(=O)c1sc2nc(C)c(C(=O)Nc3ccc(C)cc3C)c(-c3ccc(Cl)cc3)c2c1N, CCOC(=O)c1c(NC(=O)c2ccc(S(=O)(=O)N3CCCC(C)C3)cc2)sc2c1CC(C)(C)NC2(C)C (stereo not given), COc1ccccc1NC(=O)c1c(NCc2ccc(C)o2)sc2c1CCC(C)C2 (stereo not given), CCOc1ccc(-c2oc3ccccc3c(=O)c2O)cc1OCC, Cc1oc2ccc(O)c(CN(C)Cc3ccccc3)c2c1C(=O)Nc1cccc(Cl)c1C, Cc1ccc(NC(=O)c2c(C)oc3ccc(O)c(CN4CCCCCC4)c23)cc1, CCC(C(=O)Nc1cc(-c2nc3cccnc3s2)ccc1C)c1ccccc1 (stereo not given), O=C(Cn1c(=O)c2cccn2c2ccc(F)cc21)NCc1cccc(Cl)c1, Cc1ccc(NC(=O)c2cc(S(=O)(=O)NCCC3=CCCCC3)ccc2F)cc1C, COCc1oc2ccc(NS(=O)(=O)c3ccc(C)cc3)cc2c1C(=O)OC, COc1ccc(-c2nc(SCC(=O)NCc3ccccc3Cl)n[nH]2)cc1, COc1cc(NS(=O)(=O)c2cc(Br)cc3c2N(C(=O)C2CC2)CC3)cc(OC)c1, CCOC(=O)c1cnc2c(Cl)cc(Cl)cc2c1Nc1cc(C(=O)O)ccc1C, COc1ccc(CNC(=O)C2CCN(S(=O)(=O)c3ccc(C)cc3)CC2)cc1, COc1ccc(NC(=O)c2c(NCc3ccc(C)o3)sc3c2CCCCC3)c(OC)c1, Cc1noc(/C=C/N(C)C)c1S(=O)(=O)N1CCCC(C(=O)Nc2ccc(F)cc2F)C1 (stereo not given), CC(C)(C)c1ccc(S(=O)(=O)NCc2ccc3c(c2)CCN3C(=O)c2ccccc2)cc1, CCSc1oc(-c2ccc(F)cc2)nc1S(=O)(=O)c1ccc(C)cc1, CCOc1ccccc1CC1C(=O)Nc2ccc(Br)cc21 (stereo not given), COc1ccccc1N1CCN(C(=O)c2nc(SC)ncc2Cl)CC1, COc1ccc(CCNC(=O)c2ccc3c(c2)N=C(C)c2cc(C)ccc2S3)cc1OC, Cc1ccc(CN2CCCn3nc(C(=O)NCc4ccccc4Cl)cc3C2=O)cc1, CCOc1ccc(-c2cc(CCCC(=O)NCCc3ccc(OC)c(OC)c3)no2)cc1, COc1ccccc1CNC(=O)CCCn1c(=O)c2ccccc2n(Cc2ccc(F)cc2)c1=O, CCCCN1C(=O)C(O)(c2c(C)[nH]c3ccccc23)c2ccccc21 (stereo not given), COc1ccc(S(=O)(=O)N(Cc2nc(-c3cccc(C)c3)no2)C2CCCCC2)cc1, O=C(CSc1nc(-c2ccccc2)[nH]c1-c1ccccc1)Nc1ccc2c(c1)OCO2, COc1ccccc1N1CCN(C(=O)CSc2nc3ccccc3nc2Cc2ccc(C)cc2)CC1, CC(=O)N1CCOc2cc(S(=O)(=O)Nc3c(C)cccc3C(C)C)c(Cl)cc21, CC(=O)c1ccc(N2CCN(C(=O)C3CCCN(S(=O)(=O)c4ccc(Br)s4)C3)CC2)cc1 (stereo not given), COc1ccc(Nc2cc(C(=O)NCCCN(C)Cc3ccccc3)c3ccccc3n2)cc1OC, COc1c(C)cc(Br)cc1C(=O)Nc1ccc(-c2nc3ncccc3o2)cc1, CCc1cccc(NC(=O)c2oc3ccc4c(c3c2C)C(=O)CC(C)(C)O4)c1, Oc1c(C(Nc2ccccn2)c2ccccc2F)ccc2cccnc12 (stereo not given), COc1ccc(CNc2oc(/C=C/c3cc(OC)c(OC)c(OC)c3)nc2C#N)cc1, COc1ccc(CCNC(=O)CCc2cn(Cc3ccc(F)cc3)c3ccccc23)cc1OC, Cc1cc(NC(=O)C2CCC(CNS(=O)(=O)c3ccc(Br)s3)CC2)ccc1Br (stereo not given), CC(C)c1ccc(NC(=O)C2Cc3ccccc3N2C(=O)c2ccccc2)cc1 (stereo not given), CCC(C)NC(=O)c1sc2nc(C)c(C(=O)Nc3ccc(C)cc3C)c(-c3ccc(Cl)cc3)c2c1N (stereo not given), CC(=O)c1cccc(NC(c2ccc(F)cc2)c2nnc(-c3ccccc3)o2)c1 (stereo not given), Cc1ccc2[nH]cc(C(c3ccccc3)c3ccc(Cl)s3)c2c1 (stereo not given), Cc1ccccc1C(=O)N1CCN(CCc2ccccn2)CC1, CCc1ccccc1NS(=O)(=O)c1ccc2[nH]cc(C(=O)NC3CCCC3)c(=O)c2c1, COc1ccccc1NC(=O)C1=C(C)Nc2nc(SCc3ccccc3)nn2C1c1cccs1 (stereo not given), Cc1ccc(NC(=O)c2cc(S(=O)(=O)NCCC3=CCCCC3)ccc2F)cc1F, O=C(CSc1nccn1-c1ccc(Cl)cc1)Nc1ccc(Cl)c(Cl)c1, CCCn1c2ccccc2c2cnn(CC(=O)N(CCCOC)Cc3ccco3)c(=O)c21, Cc1cccc(-n2cnc3cc(C(=O)NC4CCCCCC4)ccc32)c1, Cc1cccc(Cn2c(=O)n(CCCC(=O)NCc3ccccc3Cl)c(=O)c3ccccc32)c1, CCCC1=Nc2cc(C(=O)NCCc3ccccc3)ccc2Sc2ccc(C)cc21, O=C(NCc1ccco1)C1CCN(C(=O)N2CCOc3ccc(Cl)cc32)CC1, COc1cc(CNc2ccc3c(c2)ncn3C(C)C)cc(OC)c1OC, CCCS(=O)(=O)c1ncc(Cl)c(C(=O)Nc2scc(-c3ccccc3)c2C(=O)OCC)n1, COc1ccccc1Nc1nn2c(=O)c3ccc(C(=O)NCCc4ccccc4)cc3nc2s1, Cc1cc(C)cc(OCC(=O)NCC(c2ccc(Cl)cc2)N2CCCCC2)c1 (stereo not given), CCc1c(C)nc2nncn2c1NCc1ccc(Cl)cc1, CCCCc1ccc(NC(=O)c2ccc3c(c2)CCN3S(=O)(=O)c2ccccc2)cc1, COc1ccc(-c2nn(C)c3sc(C(=O)Nc4cccc(F)c4)cc23)cc1OC, CSc1cccc(Nc2cc(C(=O)NCCCN(Cc3ccccc3)C(C)C)c3ccccc3n2)c1, CC(C)c1ccc(C2CC(=O)Nc3cc4c(cc32)OCCO4)cc1 (stereo not given), CCN1CCc2c(sc(NC(=O)CSc3ccccc3)c2-c2nc3ccccc3s2)C1, CC(C)(C)c1ccc(OCC(=O)NCC2(N3CCOCC3)CCCCC2)cc1, Cc1ccc(-n2c(SCc3nc(-c4ccccc4C)no3)nnc2-c2ccncc2)cc1C, Cc1cc(C)cc(NS(=O)(=O)c2ccc(-c3cc(C)no3)s2)c1, CCOCCc1nn2c(=O)cc(COC(=O)c3ccc(NC(=O)c4cccs4)cc3)nc2s1, O=C1CC(c2ccccc2)Cc2[nH]c(=O)c(-c3nc(-c4cccc(Cl)c4)cs3)cc21 (stereo not given), Cc1cccc(C(=O)Nc2ccccc2SCc2cc(=O)c3cccc(C)c3[nH]2)c1, NC(=O)CSc1nc2ccc(NC(=O)COc3ccccc3Cl)cc2s1, COc1ccc(-n2nnnc2C2CCN(S(=O)(=O)c3cc(Cl)ccc3OC)CC2)cc1, Oc1ccccc1-c1nc(-c2cccs2)c(-c2cccs2)[nH]1, COc1ccc(-c2ccc(CCC(=O)O)n2-c2ccccc2O)cc1, COc1ccc(CNC(=O)CCCc2cn(C)c3ccccc23)c(OC)c1, CC(C)c1ccc(NC(=O)c2ccc(F)c(S(=O)(=O)N3CCN(c4ccccc4F)CC3)c2)cc1, COc1ccc(S(=O)(=O)Nc2ccc3oc4c(c3c2)CCCC4)cc1, Cc1ccccc1Cn1cc(NC(=O)c2cc(-c3ccc(Cl)cc3)on2)cn1, C=CCc1ccc(OCc2ccc(C(=O)Nc3ccc(NC(C)=O)cc3)o2)c(OC)c1
